Reference: PubChem BioAssay AID2069 (Sanford-Burnham Center for Chemical Genomics, 2009)
Among all 1,200 compounds or so, about 210 (18%) were called active. Rule as the data show it: active = inhibition above about 30%; inactive = the rest. A selection follows.

Test: HTRF signal interference by compounds, confirmation, artefact control for SUMOylation inhibitor project, biochemical, uHTS (AID 2069)
Settings: HTRF interference counterscreen, fluorescence, at 35 µM, stronger effect = higher value

| SMILES | inhibition |
| --- | --- |
| S=c1[nH]nc(-c2cc(-c3ccccc3)n[nH]2)n1/N=C/c1cccc(Cl)c1 | -8.55% (inactive) |
| O=C(O)COc1ccccc1C(Nc1cccnc1)c1cc(Cl)c2cccnc2c1O (stereo not given) | 30.4% (active) |
| Oc1ccc(/C=N/Nc2cc(N3CCCC3)nc(N3CCCC3)n2)cc1O | 42.8% (active) |
| COc1ccc2nc3ccccc3nc2c1N | -67.2% (inactive) |
| O=C(NC(=S)Nc1cccc2c(O)cccc12)c1ccco1 | -6.9% (inactive) |
| Cc1ccoc1C(=O)NCCCNC(=O)c1occc1C | 0.95% (inactive) |
| O=C(CNc1cccc2ccccc12)N/N=C/c1ccccn1 | 17.4% (inactive) |
| O=C1C2C3C=CC(C3)C2C(=O)N1CNc1ccc(O)cc1 (stereo not given) | -8.05% (inactive) |
| O=C1C2C3C=CC(C4CC34)C2C(=O)N1CCc1ccccc1 (stereo not given) | 8.65% (inactive) |
| Cc1ccc(/C=C2/SC(=S)N(c3ccc(S(=O)(=O)Nc4nccs4)cc3)C2=O)cc1 | -9.3% (inactive) |
| Nc1ccc2nc(-c3ccc(-c4nc5ccc(N)cc5[nH]4)cc3)[nH]c2c1 | 25.4% (inactive) |
| CN(C)/C=N/c1nc2nccc(-c3cccnc3)n2n1 | 49.2% (active) |
| CCN(CC(=O)c1c(N)n(C)c(=O)n(C)c1=O)c1cccc2ccccc12 | 11.8% (inactive) |
| Cc1[nH]n(-c2ccccc2)c(=O)c1/C=N/N(C)c1ccccc1 | -31.9% (inactive) |
| COc1cc(OC)c(/C=N/NC(=O)c2ccc(NC(C)=O)cc2)cc1Br | 23.1% (inactive) |
| Cc1ccc(C2C(C#N)=C(N)N(c3cccnc3)C3=C2C(=O)CCC3)s1 (stereo not given) | 10.7% (inactive) |
| O=C1Nc2ccc(C(F)(F)F)cc2N2CCCC12 (stereo not given) | 5.75% (inactive) |
| Oc1cccc(C=NCc2ccccc2)c1O | -0.8% (inactive) |
| N#Cc1c(-c2cccs2)nc(SCc2ccc(Cl)cc2)[nH]c1=O | 21.6% (inactive) |
| O=C(Cn1c2ccccc2c(=O)c2ccccc21)N/N=C/c1cc([N+](=O)[O-])ccc1N1CCCCCC1 | 10.9% (inactive) |
| CCOc1ccc(C2C=C(c3ccccc3)Nc3ncnn32)cc1 (stereo not given) | 50.8% (active) |
| COc1ccc(-c2nc(SCC(=O)Nc3cc(C)on3)n[nH]2)cc1 | 22.4% (inactive) |
| C=CCn1c(N)c(C(=O)Nc2ccccc2)c2nc3ccccc3nc21 | 20.9% (inactive) |
| N#Cc1c(=O)c2nc(NCc3ccccc3)ncc2n2ccccc12 | 26% (inactive) |
| COc1ccc(Cc2n[nH]c(=S)n2NC(=O)Nc2ccc(Cl)c(Cl)c2)cc1 | 54.1% (active) |
| COc1ccc(N2C3=C(CC4=C2CCCC4=O)C(=O)CCC3)cc1 | 18.1% (inactive) |
| O=c1[nH]cc(I)cc1I | -3.65% (inactive) |
| COc1ccc(N2C(=O)[C@@H]3[C@H](C2=O)[C@H]2c4ccccc4C=CN2[C@@H]3C(C)=O)cc1 | 9.4% (inactive) |
| CCc1cc(=O)oc2c3c(cc(OCC(=O)NCCCCCC(=O)O)c12)OC(C)(C)CC3 | 29.8% (inactive) |
| Cc1c2c(=O)n(-c3nc4ccccc4s3)nc-2cc(O)n1Cc1ccccc1 | -12.7% (inactive) |
